A number with no mark means an inactive call. How the calls were made is not given here.
These molecules were tested against Pantothenate synthetase (Mycobacterium tuberculosis (strain ATCC 25618 / H37Rv)) (UniProt P9WIL5) (assay: Coupled enzyme confirmation of inhibitors against recombinant Mtb PanC (AID 375;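 further: 0% = full reaction with vehicle and 100% = no enzyme background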)). Conditions: coupled enzyme assay; at 10 µM, active compounds read high.
Sequence of Pantothenate synthetase (Mycobacterium tuberculosis (strain ATCC 25618 / H37Rv)) (P9WIL5 whole entry, looked up): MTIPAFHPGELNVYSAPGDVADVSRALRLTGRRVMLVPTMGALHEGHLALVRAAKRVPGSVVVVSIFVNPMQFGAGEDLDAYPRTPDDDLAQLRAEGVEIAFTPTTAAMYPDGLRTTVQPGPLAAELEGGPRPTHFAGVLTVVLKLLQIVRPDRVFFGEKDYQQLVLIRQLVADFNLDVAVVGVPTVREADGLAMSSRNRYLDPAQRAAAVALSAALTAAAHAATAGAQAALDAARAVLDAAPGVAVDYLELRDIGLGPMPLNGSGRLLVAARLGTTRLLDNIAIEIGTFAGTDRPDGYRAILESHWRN
`CCOC(=O)c1ccc(NS(=O)(=O)c2cccc3nsnc23)cc1` was tested, and the inhibition was 8%. With `O=C(O)C1CC=CCC1C(=O)Nc1cccc(C(=O)N2CCCCC2)c1` (stereo not given) the inhibition was 0%. In the case of `CC(C)Cn1c(CN(Cc2ccccc2)Cc2ccccc2)nc2c1c(=O)n(C)c(=O)n2C`, the inhibition is reported as 5%. `CCCCOC(=O)Cn1c(=N)n(CCN2CCOCC2)c2ccccc21` was tested, and the inhibition was 0%. `COc1cc(-c2noc(-c3ccccc3C(=O)NCc3ccco3)n2)cc(OC)c1OC` gave an inhibition of 9%. `COCC(=O)Nc1sc2c(c1C(=O)OC)C(C(=O)OC)CC2` (stereo not given) gave an inhibition of 0%. Work on `COc1ccc(NC(=O)COc2ccccc2)c(OC)c1` yielded an inhibition of 0%. Work on `COc1ccccc1CNC(=O)C1CCC(CNc2c(N3CCOCC3)c(=O)c2=O)CC1` (stereo not given) yielded an inhibition of 0%. For `COc1ccc(OC)c(C(C)NC=O)c1` (stereo not given), the inhibition was 4%. `Cc1ccc(Cn2c(C)nc3c(c2=O)c2nc4ccccc4nc2n3Cc2ccco2)cc1` showed an inhibition of 0%. Molecule `COC(=O)c1[nH]c2c(c1C)C(=O)CC(c1cccs1)C2` (stereo not given) has an inhibition of 3%. `Cc1onc(-c2c(F)cccc2Cl)c1C(=O)Nc1nc2c(s1)CCCC2` was tested, and the inhibition was 0%. With `CCn1c(SCC(=O)Nc2cc(NC(C)=O)ccc2OC)nnc1-c1ccccn1` the inhibition was 2%. Work on `CC1CC(C)CN(Cc2nc3c(c(=O)n(C)c(=O)n3C)n2Cc2ccccc2Cl)C1` (stereo not given) yielded an inhibition of 0%. `Cc1nnc(SCC(=O)NC(C)(C)C)n1CCc1ccccc1` gave an inhibition of 0%. In the case of `O=c1oc2ccccc2cc1NCc1ccccc1O`, the inhibition is reported as 0%. Work on `COc1cccc(-n2c(SC3CCOC3=O)nc3ccccc3c2=O)c1` (stereo not given) yielded an inhibition of 2%. Work on `CN(C)CCOC(C)(c1ccccc1)c1ccccn1` (stereo not given) yielded an inhibition of 0%. `CCCS(=O)(=O)NCCc1cc2cc(C)c(C)cc2[nH]c1=O` was tested, and the inhibition was 0%. In the case of `CCOc1cccc(C(=O)N(Cc2ccco2)C2CCS(=O)(=O)C2)c1` (stereo not given), the inhibition is reported as 6%. For `COCCNC(=O)c1ccc(Cl)c(Cl)c1`, the inhibition was 0%. `CCOC(=O)c1cnn(-c2ncnc3c2cnn3Cc2ccccc2)c1N` gave an inhibition of 5%. `O=S(=O)(Nc1ccc(Cc2ccncc2)cc1)N1CCCC1` was tested, and the inhibition was 0%. `CC(=O)n1nc(-c2ccco2)nc1SCc1ccccc1` showed an inhibition of 0%. Work on `COC(=O)C1=C(C)NC2=C(C(=O)CCC2)C1c1coc2ccccc2c1=O` (stereo not given) yielded an inhibition of 6%. `CCOC(=O)N1CCN(CC(=O)Nc2c(C(=O)OC)[nH]c3cccc(Cl)c23)CC1` showed an inhibition of 0%. `O=C(O)C1CC(=O)N(c2ccc(OCc3c(F)cccc3Cl)cc2)C1` (stereo not given) gave an inhibition of 2%. `CCOC(=O)NC(=O)CSc1nnc(C)s1` was tested, and the inhibition was 4%. With `Cc1csc(NC(=O)Nc2cccc(Cl)c2)n1` the inhibition was 0%. In the case of `CCCc1n[nH]c2c1/C(=N/O)CC(c1ccccc1)C2` (stereo not given), the inhibition is reported as 8%. For `CCOC(=O)N1CCC(NC(=O)c2ccc3nc(N4CCOCC4)sc3c2)CC1`, the inhibition was 5%. Molecule `O=C(NCCN1CCOCC1)c1ccc(CS(=O)(=O)Cc2ccccc2F)o1` has an inhibition of 2%. `CCOc1ccc(N(CC(=O)Nc2ccc(F)c(F)c2)S(=O)(=O)c2c(C)noc2C)cc1` gave an inhibition of 4%. With `COc1ccc(CCNc2oc(-c3ccccc3OC)nc2C#N)cc1` the inhibition was 2%. `COc1ccc(C(NC(=O)C(C)(C)C)NC(=O)C(C)(C)C)cc1` gave an inhibition of 0%. For `Cc1cc(NC(=O)CCC(=O)N(CC2CCCO2)C(C(=O)NC2CCCC2)c2ccccc2C)no1` (stereo not given), the inhibition was 0%. Molecule `CCOc1cc(C2NC(=O)N(C)C(C)=C2C(=O)OC)cc(Br)c1O` (stereo not given) has an inhibition of 0%. Work on `O=C(OCCN1C(=O)c2ccccc2C1=O)c1ccc(S(=O)(=O)N2CCCCCC2)cc1` yielded an inhibition of 0%. `CCOc1ccc(OCC)c2sc(C)nc12` was tested, and the inhibition was 2%. In the case of `CCCCN(CC)CCCNC(=O)c1cc2c(=O)n(C)c3ccccc3c2n1C`, the inhibition is reported as 0%.

Reference: PubChem BioAssay
